# Laboratory results as given in PubChem BioAssay AID449762 (Southern Research Specialized Biocontainment Screening …, 2010).
# About 1,900 (0.58%) of roughly 330,000 compounds were called active. Not shown: some 4% with an inconclusive outcome. Cut-off read from the data, not from the text of the source: inconclusive = inhibition above about 70% without an active follow-up result; inactive = below that. Not all results are given here. Entries with a potency or affinity are not part of this list.
# Test: M. tuberculosis growth inhibition, HTS (AID 449762);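 note: bacterial growth assessed after seven days of incubation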
# Settings: M. tuberculosis H37Rv growth inhibition, 7H9 media; at 25 µM; active compounds read high
row,SMILES,inhibition
1,CC(=O)OCn1ncc(N2CCOCC2)c(Br)c1=O,-0.34% (inactive)
2,CCOC(=O)c1cnn(CCOC(=O)c2ccc(F)cc2)c1NC(=O)c1ccc(F)cc1,0.06% (inactive)
3,COc1cc(OC)cc(C(=O)NC2CCCN(Cc3ccc(Cl)cc3)C2)c1 (stereo unspecified),7.21% (inactive)
4,Cc1nnc(SCC(=O)NC(=O)NC(C)(C)C)n1N,4.56% (inactive)
5,CCc1nc(N2CCN(C(=O)c3ccccc3)CC2)c(C#N)c2c1COC(C)(C)C2,15.8% (inactive)
6,CC1(C)Cc2c(C#N)c(N3CCOCC3)nc(Cc3ccccc3)c2CO1,1.75% (inactive)
7,COc1ccc(Cn2c(=O)[nH]c3cc(C(=O)NCCCN4CCCCC4)ccc3c2=O)cc1,-8.19% (inactive)
8,CCC1Nc2ncnc(N3CCN(c4ccccn4)CC3)c2N(Cc2ccc(Cl)cc2)C1=O (stereo unspecified),8.22% (inactive)
9,O=C1CC(=C(c2ccccc2)c2ccccc2)C(=O)N1CCCN1CCN(c2cccc(Cl)c2)CC1,59.9% (inactive)
10,Cc1ccccc1N1CCN(CCCN2C(=O)CC(=C(c3ccccc3)c3ccccc3)C2=O)CC1,7.38% (inactive)
11,CCOc1ccccc1NC(=O)Nc1ccc2c(c1)OCO2,0.34% (inactive)
12,O=Cc1ccccc1OCc1ccc2c(c1)OCO2,12.1% (inactive)
13,COc1ccc(-c2nnc(SC3CCOC3=O)n2C2CCCCC2)cc1OC (stereo unspecified),-0.52% (inactive)
14,Cc1ccccc1N1CC(=O)N(c2ccccc2C)CC1=O,-15.8% (inactive)
15,Cn1c2ccccc2c(=O)c2ccc(F)cc21,38.4% (inactive)
16,COc1ccc(C2/C=C\CN(C(=O)C3CCCC3)[C@H](Cc3ccccc3)C(=O)N2Cc2ccc(F)cc2)cc1 (stereo partly specified),5.26% (inactive)
17,COc1ccc(CNC(=O)C2(C)Cc3ccccc3C(=O)O2)cc1 (stereo unspecified),-2.25% (inactive)
18,Nc1ccc2nc(-c3ccccc3)c(-c3ccccc3)nc2c1,5.14% (inactive)
19,Nc1ccc2nc(-c3ccccc3)[nH]c2c1,-2.77% (inactive)
20,O=C(NCc1ccc(F)cc1)C1CCCN(C(=O)NCc2ccccc2)C1 (stereo unspecified),0.48% (inactive)
21,Cc1ccc(C2(CC(=O)O)CCOC(C)(C)C2)cc1 (stereo unspecified),5.71% (inactive)
22,CCc1ccc2c(c1)C1(NN=C(c3ccc(C)cc3)S1)C(=O)N2 (stereo unspecified),5.72% (inactive)
23,Cc1cc(C)c(OCC(=O)Nc2ccccc2N2CCOCC2)c(C)c1,-8.49% (inactive)
24,Cc1ccc(CSc2nc3ccccc3c(=O)n2C)cc1,6.4% (inactive)

row,SMILES,inhibition
1,Cn1c(SCc2ccccc2)nc2ccsc2c1=O,33.7% (inactive)
2,O=C(Nc1cccnc1Cl)c1cc([N+](=O)[O-])ccc1Cl,8.38% (inactive)
3,OCCN(Cc1ccccc1)Cc1cccc(C(F)(F)F)c1,20.1% (inactive)
4,COc1ccccc1/C=C/C(=O)OCC(=O)N1CCc2ccccc21,4.74% (inactive)
5,O=C(c1cccs1)N1CCC(c2nc3c(nnn3Cc3cccc(Cl)c3)c(=O)[nH]2)CC1,6.04% (inactive)
6,O=c1[nH]c(C2CCN(S(=O)(=O)c3ccccc3)CC2)nc2c1nnn2Cc1cccc(Cl)c1,4.46% (inactive)
7,O=C1CSC(c2ccccc2)N1CC12CC3CC(CC(O)(C3)C1)C2 (stereo unspecified),-2.58% (inactive)
8,CCOc1ccc(NC(=O)CN(C)C(=O)c2cc3c(s2)CCC(C)C3)cc1OCC (stereo unspecified),1.11% (inactive)
9,COc1ccc(-c2nc(NC(=O)Cn3cnnn3)sc2C)cc1,-7.31% (inactive)
10,COc1ccc(-c2nc(NC(=O)CSCCO)sc2C)cc1,2.7% (inactive)
11,CCOc1ccc(N2C(=O)CC(NC3CCN(C(=O)c4ccc(F)cc4)CC3)C2=O)cc1 (stereo unspecified),-3% (inactive)
12,O=C(Oc1ccc(Br)cc1)c1cncc(Br)c1,-0.43% (inactive)
13,Cc1cccc(OC(=O)c2cncc(Br)c2)c1,23.5% (inactive)
14,O=C(CCC(=O)Nc1ccc(F)cc1)N/N=C/c1ccc(O)cc1O,-2.52% (inactive)
15,CC1CCCCN1Cc1c(O)ccc2c(=O)c(-c3ccc(Cl)cc3)coc12 (stereo unspecified),0.71% (inactive)
16,O=C1c2ccccc2C(=O)N1C(CO)C(O)c1ccc([N+](=O)[O-])cc1 (stereo unspecified),-1.67% (inactive)
17,O=C(CSC(=S)N1CCOCC1)Nc1ccc(S(=O)(=O)Nc2ncccn2)cc1,-0.18% (inactive)
18,O=C(NNc1c2ccccc2nc2ccccc12)c1ccc(O)cc1,13.8% (inactive)
19,CCCC(=O)NNc1c2ccccc2nc2ccccc12,-11.4% (inactive)
20,[O-][n+]1cccc(C(O)c2ccccc2)c1 (stereo unspecified),-13.5% (inactive)
21,COC(=O)c1c(C)oc(C)c1S(=O)(=O)N1CCOCC1,-2.09% (inactive)
22,C=CCNC(=O)C1CC(=O)N(c2ccc(OCC(=O)Nc3c(C)cccc3C)cc2)C1 (stereo unspecified),1.18% (inactive)
23,Cc1nc2ccccc2c(=O)n1/N=C/c1c(O)ccc2ccccc12,9.53% (inactive)
24,Cc1nnc(C)n1/N=C/c1c(O)ccc2ccccc12,2.29% (inactive)

row,SMILES,inhibition
1,Clc1ccccc1COc1ccccc1-c1nnco1,19.4% (inactive)
2,O=C(Oc1ccccc1-c1nnco1)c1ccccc1,-3.01% (inactive)
3,C/C(=N/NC(=O)c1ccc(Br)o1)C(C)C,3.04% (inactive)
4,COCCNC(=S)N1CCc2cc(OC)c(OC)cc2C1c1cccs1 (stereo unspecified),-7.46% (inactive)
5,NC(=S)N/N=C\c1ccccc1OCc1ccccc1,49.5% (inactive)
6,NC(=S)N/N=C/c1ccccc1OCc1cccc(Cl)c1,2.95% (inactive)
7,Cc1ccc(N2C(=O)c3cccc([N+](=O)[O-])c3C2=O)cc1C,-6.94% (inactive)
8,COc1ccc(-c2cc3c(=O)n(CC(=O)NCCCN4CCN(Cc5ccccc5)CC4)ncn3n2)cc1,1.94% (inactive)
9,COc1ccc(-c2cc3c(=O)n(CC(=O)NCCCN4CCC(N5CCCCC5)CC4)ncn3n2)cc1,2.99% (inactive)
10,O=C(NCCC1=CCCCC1)C1CCN(C(=O)c2ccc(Br)cc2)CC1,5.13% (inactive)
11,Cc1ccccc1OCCn1cc(C(=O)O)c2ccccc21,-0.94% (inactive)
12,Cc1ccnc2nc(C(=O)Nc3nc(-c4ccccn4)cs3)nn12,0.14% (inactive)
13,O=C(CCS(=O)(=O)c1ccc(F)cc1)Nc1nc(-c2ccncc2)cs1,31.5% (inactive)
14,CCc1cc(C(=O)Nc2ncccc2O)sc1C,6.5% (inactive)
15,O=C(CCS(=O)(=O)c1ccccc1)Nc1nc(-c2ccc(F)cc2)cs1,8.67% (inactive)
16,COc1cccc(-c2nc(CS(=O)(=O)CC(=O)NCCCN3CCc4ccccc4C3)c(C)o2)c1,-28.4% (inactive)
17,CCCc1cc(=O)n2[nH]cnc2n1,-4.95% (inactive)
18,Cc1cc(C)n(CCOc2ccc(Br)cc2)n1,2.96% (inactive)
19,c1csc(CCNc2ncnc3sc4c(c23)CCC4)c1,1.63% (inactive)
20,COc1ccc(/C=N/Nc2ncnc3sc4c(c23)CCCC4)cc1OC,-2.36% (inactive)
21,CC(=O)CSc1nnc2cc(C)c3ccccc3n12,0.13% (inactive)
22,CC(=O)N1CCN(c2ccc(NC(=O)c3cccc(OCc4ccccc4)c3)cc2)CC1,62.8% (inactive)
23,Cn1c(=O)c2c(nc(NCC(O)CO)n2CCc2ccccc2)n(C)c1=O (stereo unspecified),2.12% (inactive)
24,CN1CCN(c2ccc(NC(=O)c3cccc(S(=O)(=O)N4CCCC4)c3)cc2)CC1,-4.85% (inactive)

row,SMILES,inhibition
1,Cc1[nH]n(-c2ccccc2)c(=O)c1C(c1cccc([N+](=O)[O-])c1O)c1c(C)[nH]n(-c2ccccc2)c1=O,-4.36% (inactive)
2,COc1ccc(C(C[N+](=O)[O-])c2c(C)[nH]n(-c3ccccc3)c2=O)cc1 (stereo unspecified),32.3% (inactive)
3,CCC1C(c2ccccc2)NC(c2ccccc2)CC1(O)c1ccc(F)cc1 (stereo unspecified),29.1% (inactive)
4,CCN1CC(C)C(O)(c2ccccc2)CC1C (stereo unspecified),-1.44% (inactive)
5,NC(=O)CC(NC(=O)Cc1cccc2ccccc12)c1ccc(N2CCC(Cc3ccccc3)CC2)c([N+](=O)[O-])c1 (stereo unspecified),-0.77% (inactive)
6,COc1ccc(CN(C)C(=O)c2ccc(NC(=O)CC3SC(N4CCCC4)=NC3=O)cc2)c(OC)c1 (stereo unspecified),7.53% (inactive)
7,CC1CC(C)(C)CC2(C1)NC(=O)N(CC(=O)Nc1ccc(N3CCCCC3)cc1)C2=O (stereo unspecified),5.59% (inactive)
8,C=C(C)CNC(=S)NN=C1c2ccccc2-c2ccccc21,12.3% (inactive)
9,CC(C)NC(=S)NN=C1c2ccccc2-c2ccccc21,-0.95% (inactive)
10,Cc1cc2c(cc(C(=O)O)n2C)s1,-1.98% (inactive)
11,CCN(CC)CCCNC(=O)c1cc2c(-c3ccc(Cl)cc3)nn(C)c2s1,47.1% (inactive)
12,CCN(CC)CCNC(=O)c1cc2c(-c3ccc(Cl)cc3)nn(C)c2s1,7.68% (inactive)
13,c1ccc(-c2cc3ccccc3nc2N2CCCC2)cc1,4.32% (inactive)
14,Clc1ccc(-c2cc3ccccc3nc2N2CCOCC2)cc1,48.3% (inactive)
15,Cc1ccc(NC(=O)COC(=O)CCc2ccc(S(=O)(=O)N3CCOCC3)cc2)cc1F,2.39% (inactive)
16,O=C(O)c1ccccc1C(=O)NC1CCCCNC1=O (stereo unspecified),-1.29% (inactive)
17,OCCNCC(O)Cn1ccc2ccccc21 (stereo unspecified),-2.23% (inactive)
18,OC(CNc1ccccc1)Cn1ccc2ccccc21 (stereo unspecified),12.2% (inactive)
19,CC(=O)c1ccc(C(=O)NC2CCCN(Cc3ccccc3F)C2)s1 (stereo unspecified),-25.9% (inactive)
20,Cc1cc(C)cc(NC(=O)CCn2cnc3cc(C)c(C)cc32)c1,62.6% (inactive)
21,COc1ccc(C=C2C(=O)OC(C)(C)OC2=O)cc1OC,5.49% (inactive)
22,COc1ccc(/C=C2\Cc3ccccc3C2=O)cc1OC,5.99% (inactive)
23,CNC(=O)C(=O)NCC(c1cccs1)S(=O)(=O)c1ccc(F)cc1 (stereo unspecified),-2.67% (inactive)
24,Cc1ccc(C)c(N2CCN(C(=O)c3ccc(NC4=NC5CS(=O)(=O)CC5S4)cc3)CC2)c1 (stereo unspecified),-1.31% (inactive)
